Inconclusive results are not listed. Where a call stands in place of a potency, no number is given. Activity calls are given as the source filed them. Calls come from the whole dose curve; as a rule, active = well fitted cell-killing curve with a large enough effect; inconclusive = small, poorly fitted or top-dose-only effect; inactive = flat fitted curve, though single readings scatter.
Potency is the fitted concentration of half-maximal effect.

The nature of this assay: Quantitative highthroughput screen to assess conditional lethalithy of NOMO1 cells grown in RPMI1640 with untreated serum (RPMI+s) (AID 1963876). Note: nearly all actives have a fitted effect of over 35% in size. To be noted: NOMO1 AML cells in RPMI+serum, CellTiter-Glo viability, 48 h; series mostly up to 45.8 µM. An excerpt:
Assay Provider: Jason Cantor Ph.D.
Department of Biochemistry
University of Wisconsin-Madison, Madison, WI, USA
Chemical screening studies have identified drug sensitivities across hundreds of cancer cell lines but most putative therapeutics fail to translate. Discovery and development of drug candidates in models that more accurately reflect nutrient levels in human blood is a major challenge. Here we performed high-throughput screens in conventional versus Human Plasma-Like Medium (HPLM) to identify compounds that were "missed" when screening using the artificial culture condition. Sets of conditional anticancer compounds spanned phases of clinical development and included non-oncology drugs were assessed. […] We also traced conditional phenotypes for several chemotherapeutics to availability of HPLM-specific metabolites and confirmed others for compounds whose reported targets are encoded by nonessential genes. Our findings establish generalizable strategies for exploiting conditional lethality in HPLM to reveal therapeutic candidates and mechanisms of action in cancer cells.
Described herein are the results of each viability screens against three cell lines: NOMO1 (an acute myeloid leukemia cell line); P12-Ichikawa (a T-cell acute lymphoblastic leukemia); and SEM (a B-cell ALL). Each assay was screened using 3 different cell culture media: homemade human plasma-Like medium with 10% dialyzed fetal bovine serum (HPLM+ds); RPMI1640 with 10% untreated FBS and 5mM glucose (RPMI+s); and RPMI1640 with 10% dialyzed fetal bovine serum and 5 mM glucose (RPMI+ds).
PROTOCOL TABLE (as described by Inglese J, Shamu CE and Guy RK. 2007)
SEQUENCE No. (e.g., 1, 2, 3, etc.); […] (e.g., Cells, Incubation, Reagent, etc.); VALUE and DESCRIPTION.
1; Cells; 5 uL; white, solid bottom 1536-well Greiner assay plate.
2; Compounds; 23 nL; Kalypsis pin tool (Wako USA) equipped with a 1536-well pin head to transfer to the assay plates.
3; Incubation; 48 hours; 37C incubation.
4; Reagent; 3 uL; CellTiter Glo (Promega).
5; Incubation; 5 min, room temperature
6; Detection; Luminescence, Viewlux PerkinElmer.
NOTES (numbers refer to Sequence numbers above)
1. Briefly, 5 ul of cell reagent was dispensed using a Multidrop Combi Dispenser. The NOMO1 and SEM cells were plated at 500 cells/well and the P12-Ichikawa line at 1000 cells/well.
2. After seeding the cells, 23 nL of MIPE 4.1 library compounds (in DMSO) were added to each plate using a Kalypsys 1536 Pintool dispenser. Bortezomib at final concentration of […] and DMSO were added to each plate as positive and negative controls respectively. For each screen, MIPE 4.1 compounds were added over an eleven-point concentration range […] in 3-fold dilutions.
3. Each plate was covered with a stainless steel gasketed lid to prevent evaporation and incubated for 48 hour at 37C, 95% relative humidity, and 5% CO2.
4-5. Three microliter CellTilter-GloTM luminescent substrate mix (Promega) reagent was added to the assay plate and incubated at room temperature for 5 min.
6. The luminescence signal was measured using a ViewLux (PerkinElmer) multiplate reader with a 2 second exposure time per plate. Data for each compound were normalized as percent viability such that measurements for DMSO and the empty well controls in each plate were defined as 100% and 0%, respectively.
(ATP-based viability assays read luminescence as a measure of living cells.)
For `C#CCN(C)[C@H](C)Cc1ccccc1`, the Potency result was “inactive”.

With `CSCC[C@@H](NC(=O)[C@@H](Cc1ccccc1)NC(=O)CNC(=O)CNC(=O)[C@@H](N)Cc1ccc(O)cc1)C(=O)O`, the Potency result was “inactive”.

Consider `O=S(=O)(F)Cc1ccccc1`, for which the Potency result was “inactive”.

On to `C[C@@H]1[C@@H](CC(C[C@H]2O[C@@H]3O[C@]4(C)CC[C@@H]5[C@H](C)CC[C@@H]([C@H]2C)[C@@]35OO4)C[S+](=O)([O-])c2ccc(COC(=O)N(C)C)cc2)O[C@@H]2O[C@]3(C)CC[C@H]4[C@H](C)CC[C@@H]1[C@@]24OO3` (stereo not given in full), for which the Potency is 833 nM (active).

With `CC(O)=C(C#N)C(=O)Nc1cc(Br)ccc1Br`, the Potency result is “inactive”.

Take `CN1C(=O)CCS(=O)(=O)C1c1ccc(Cl)cc1` (stereo not given): the Potency result was “inactive”.

`C[C@]12CC[C@H](O)CC1=CC[C@H]1[C@H]3CCC(=O)[C@@]3(C)CC[C@@H]12`: the Potency result was “inactive”.

As to `C[C@@H]1O[C@@H](O[C@@H]2C=C3CC[C@@H]4[C@@H](CC[C@]5(C)[C@H](c6ccc(=O)oc6)CC[C@@]45O)[C@@]3(C)CC2)[C@H](O)[C@H](O)[C@H]1O`, the Potency was 66.2 nM (active).

`C[C@](O)(CS(=O)(=O)c1ccc(F)cc1)C(=O)Nc1ccc(C#N)c(C(F)(F)F)c1`: the Potency result is “inactive”.

Take `CC[C@@H](C(N)=O)N1CCCC1=O`: the Potency result was “inactive”.

On to `Cn1cc(C2=C(c3cn(C4CCN(Cc5ccccn5)CC4)c4ccccc34)C(=O)NC2=O)c2ccccc21`, for which the Potency entry was “inactive”.

In the case of `COc1ccc(CC2NCCc3cc(OC)c(OC)cc32)cc1OC` (stereo not given), the Potency result was “inactive”.

For the compound `CCc1c(C(=O)C(N)=O)c2c(OCC(=O)O)cccc2n1Cc1ccccc1`, the Potency result was “inactive”.

For the compound `Cc1[nH]nc2ccc(-c3cncc(OC[C@@H](N)Cc4c[nH]c5ccccc45)c3)cc12`, the Potency is 1180 nM (active).

As for `C[C@](O)(COc1ccc(C#N)cc1)C(=O)Nc1ccc(C#N)c(C(F)(F)F)c1`, the Potency result is “inactive”.

In the case of `O=c1[nH]c2ccccc2n1C1CCN(Cc2ccc(-c3[nH]c4cc5ncnc5cc4nc3-c3ccccc3)cc2)CC1`, the Potency entry is “inactive”.

With `Cc1c(N)nc([C@H](CC(N)=O)NC[C@@H](N)C(N)=O)nc1C(=O)N[C@H](C(=O)N[C@@H](C)[C@H](O)[C@@H](C)C(=O)N[C@@H](C(=O)NCCc1nc(-c2nc(C(=O)NCCC[S+](C)C)cs2)cs1)[C@@H](C)O)C(O[C@H]1O[C@H](CO)[C@H](O)[C@@H](O)[C@@H]1O[C@H]1O[C@H](CO)[C@@H](O)[C@H](OC(N)=O)[C@H]1O)c1cnc[nH]1` (stereo not given in full), the Potency is 1180 nM (active).

Turning to `CCOc1ccccc1-n1c(C(C)N2CCN(C(=O)COc3ccc(Cl)cc3)CC2)nc2ccccc2c1=O` (stereo not given), the Potency is 1320 nM (active).

As to `CC(C)CC(N(C)C)C1(c2ccc(Cl)cc2)CCC1` (stereo not given), the Potency result is “inactive”.

For `C=C[C@@H]1CN2CCC1C[C@@H]2[C@@H](O)c1ccnc2ccccc12` (stereo not given in full), the Potency entry is “inactive”.

In the case of `O=P1(NCCCl)OCCCN1CCCl` (stereo not given), the Potency result was “inactive”.

On to `CC(NC(C)(C)C)C(=O)c1cccc(Cl)c1` (stereo not given), for which the Potency result was “inactive”.

As for `C=CCON=C(C[C@H]1O[C@@H]2O[C@]3(C)CC[C@@H]4[C@H](C)CC[C@@H]([C@H]1C)[C@@]24OO3)[C@H]1O[C@@H]2O[C@]3(C)CC[C@H]4[C@H](C)CC[C@@H]([C@@H]1C)[C@@]24OO3`, the Potency was 833 nM (active).

Take `CN(C)[C@@H]1C(=O)C(C(N)=O)=C(O)[C@@]2(O)C(=O)C3=C(O)c4c(O)cccc4[C@@](C)(O)[C@H]3C[C@@H]12`: the Potency entry was “inactive”.

`CC(=O)N(C)c1cccc(-c2ccnc3c(C(=O)c4cccs4)cnn23)c1`: the Potency result was “inactive”.

For the compound `Clc1ccccc1C(c1ccccc1)(c1ccccc1)n1cccn1`, the Potency result was “inactive”.

For the compound `C[C@@H]1C[C@@H]([C@H](O)CC2CC(=O)NC(=O)C2)C(=O)[C@@H](C)C1`, the Potency was 1660 nM (active).

In the case of `O=C1C=CC[C@@H]2[C@H]3CCCN4CCC[C@@H](CN12)[C@@H]34`, the Potency result was “inactive”.

`Cc1ncc(OC[C@@]2(c3cccc(F)c3)C[C@H]2C(=O)Nc2ccc(F)cn2)c(C)n1`: the Potency result is “inactive”.

On to `Cn1c(CCCC(=O)O)nc2cc(N(CCCl)CCCl)ccc21`, for which the Potency entry is “inactive”.

With `NC1=NC(=O)N2CC12` (stereo not given), the Potency is 5900 nM (active).

As to `O=C(O)CNC(=O)c1c(O)c2ccccc2n(Cc2ccccc2)c1=O`, the Potency result was “inactive”.

As to `COC(=O)[C@@H](N)CCCN=C(N)N[N+](=O)[O-]`, the Potency entry was “inactive”.

Consider `CNCC(O)c1ccc(O)cc1` (stereo not given), for which the Potency entry was “inactive”.

With `O=C(Oc1ccc([N+](=O)[O-])cc1)N1CCC(C(O)(c2ccc3c(c2)OCO3)c2ccc3c(c2)OCO3)CC1`, the Potency result was “inactive”.

For the compound `CC(=Cc1csc(C)n1)[C@@H]1C[C@H]2O[C@@H]2CCC[C@H](C)[C@@H](O)[C@@H](C)C(=O)C(C)(C)[C@@H](O)CC(=O)O1`, the Potency entry was “inactive”.

Regarding `CC(C)(O)C=CC(=O)[C@](C)(O)[C@H]1[C@H](O)C[C@]2(C)[C@@H]3CC=C4[C@@H](C=C(O)C(=O)C4(C)C)[C@]3(C)C(=O)C[C@@]12C`, the Potency is 187 nM (active).

In the case of `CCNC(=O)CC1N=C(c2ccc(Cl)cc2)c2cc(OC)ccc2-n2c(C)nnc21` (stereo not given), the Potency result was “inactive”.

Turning to `CN(C)CCN(C)CCc1ccc(Cl)c(Cl)c1`, the Potency result was “inactive”.

On to `C#CC1(O)CCC2C3CCC4=CC(=O)CCC4(C)C3CCC21C` (stereo not given), for which the Potency result is “inactive”.

(Values after PubChem BioAssay (NCATS).)
